The values below come from PubChem BioAssay AID588402 (Sanford-Burnham Center for Chemical Genomics, 2011).

The structures appear in SMILES notation. Out of some 1,600 compounds screened, about 1,100 (69%) were called active. So high a share suggests a set chosen from earlier hits. Only a sample is shown. A number with no mark means an inactive call. No stated cut-off is given here; in the data, active means inhibition above about 50%; inactive means the rest.

The target in this assay is Phospholipase A2 (Homo sapiens) (UniProt P04054). Briefly: PLA2 enzyme inhibition, counter-screen for ATG4B inhibitor project, biochemical, single concentration, uHTS hits (AID 588402). The following applies: purified PLA2, NBD-C6-HPC fluorescence, 45 min; at 8.33 µM; stronger effect = higher value.
Chain of Phospholipase A2 (Homo sapiens) (P04054 whole entry, looked up): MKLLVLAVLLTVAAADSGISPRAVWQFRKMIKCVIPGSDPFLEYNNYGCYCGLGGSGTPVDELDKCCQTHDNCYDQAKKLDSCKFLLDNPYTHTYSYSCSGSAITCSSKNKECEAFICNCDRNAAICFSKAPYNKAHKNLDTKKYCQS
`O=C1Nc2cc(Cl)c(Cl)cc2N(O)N1c1cc(Cl)cc(Cl)c1`: the inhibition – broadly, the change of the read-out against control, counted positive when it falls – was 39.8%.

Turning to `CN(Cc1c(F)cccc1Cl)S(=O)(=O)c1cccs1`, the inhibition is 58.8% (active). As for `CCc1nc(N2CCN(C(C)=O)CC2)c2c3c(sc2n1)CCCC3`, the inhibition is 52.4% (active).

Take `Cc1cccc(C)c1N1CCN(S(=O)(=O)N2CCCCC2)CC1`: the inhibition was 54.3% (active). With `COc1cnc(-c2ccccn2)nc1Oc1ccc(C(C)(C)C)cc1`, the inhibition is 67.2% (active). For the molecule `Oc1c(Cl)cc(Cl)c(Cl)c1Cc1c(O)c(Cl)cc(Cl)c1Cl`, the inhibition was 82.7% (active). In the case of `Cc1ccc(S(=O)(=O)N(CC(=O)Nc2cccc([N+](=O)[O-])c2)Cc2ccc(Cl)cc2)cc1`, the inhibition is 80.7% (active). As for `CC1(OC(=O)C2CCCC2)C(=O)C=C2C=C(c3ccc(C#N)cc3)OC=C2C1=O` (stereo not given), the inhibition is 66.5% (active).

On to `O=C(Nc1nnc(SCc2ccccc2Cl)s1)c1cccc([N+](=O)[O-])c1`, for which the inhibition is 57.6% (active). For `O=C1N=C(N2CCc3ccccc3C2)S/C1=C\c1ccc(O)cc1` the value was 23.3%; for `FC(F)(F)c1cccc(NC(=S)Nc2cccc(Cl)c2)c1`, 70.8% (active). With `NC(=O)Cc1ccc2c(c1)[nH]c1ccccc12`, the inhibition was 51% (active). For the molecule `O=C(CSc1nc(-c2ccccc2)cs1)Nc1cccc([N+](=O)[O-])c1`, the inhibition is 16.5%. Consider `Cc1ccc(CSc2nc(-c3ccccc3)c(C#N)c(=O)[nH]2)cc1`, for which the inhibition is 32.1%.

In the case of `O=C(C(=O)N1CCc2ccccc2C1)c1c[nH]c2ccccc12`, the inhibition was 71% (active). For `CC(=O)c1c(C)n(-c2ccc(N(C)C)cc2)c2ccc(OCC(N)=O)cc12` the value was 82.6% (active); for `CC(C)c1nc(SCC(=O)Nc2cccc(C(=O)O)c2)c2c3c(sc2n1)CCCC3`, 70.6% (active); for `COc1cccc(/C=N/Nc2ccc(S(=O)(=O)Nc3ccccc3C(=O)O)cc2[N+](=O)[O-])c1O`, 56.1% (active). In the case of `Cc1cccc(C)c1N1C(=O)CN(Cc2ccccc2)C1=S` it was 90.3% (active); in that of `COc1cccc(NC(=O)NCc2ccc(F)cc2)c1`, 52.3% (active); in that of `NC(=O)c1sc2nc3c(c(-c4ccccc4)c2c1N)CCC3`, 46.6%. For `FC(F)(F)Oc1ccc(NC(=S)NCc2ccccc2)cc1` the value was 47.2%.

With `CCOc1ccc2c(c1)C(c1ccc(C)cc1)=NNC(c1ccc(C)cc1)=N2`, the inhibition was 74.7% (active). Consider `COc1ccc(Br)cc1C(=O)NC(=S)Nc1cc(-c2nc3ccccc3[nH]2)ccc1C`, for which the inhibition was 74.1% (active). `COc1ccc(/C=C2/SC(=O)N(CCCCCC(=O)Nc3ccccc3C(=O)O)C2=S)cc1`: the inhibition was 24.3%. For `Cc1c(Cl)c([N+](=O)[O-])nn1CCCC(=O)Nc1cc(Cl)ccc1Cl` the value was 69.4% (active).

In the case of `Cc1c(Cl)c([N+](=O)[O-])nn1Cc1ccc(C(=O)N/N=C\c2cc(Cl)ccc2O)o1`, the inhibition was 72.6% (active). In the case of `O=C1C(=O)N(CC2COc3ccccc3O2)c2ccccc21` (stereo not given) it was 78.5% (active). On to `Clc1ccccc1CSc1nnc(-c2ccco2)c(-c2ccco2)n1`, for which the inhibition is 34.9%. For `Cc1c(NC(=S)NCc2ccc(F)cc2)cccc1[N+](=O)[O-]` the value was 70.7% (active); for `O=c1c2sccc2nc(SCc2cc(=O)n3ccccc3n2)n1-c1ccc(Br)cc1`, 51.5% (active); for `Cc1ccc(CNC(=O)c2ccccc2CCc2ccccc2)cc1`, 45.9%. As to `CCCOc1ccc2c3c(c(=O)oc2c1OCCC)CCC3`, the inhibition is 40.9%.

On to `CCOc1ccc(-n2c(SC(C)C(=O)OC)nc3c(c2=O)SCC3)cc1` (stereo not given), for which the inhibition was 56.4% (active).

Take `CCc1ccc2c(c1)C(c1ccc([N+](=O)[O-])cc1)=NNC(c1ccccc1)=N2`: the inhibition was 24.1%.

With `Cc1ncc(CC(=O)n2cc(C(=O)c3cc(Cl)ccc3O)cn2)s1`, the inhibition was 84.3% (active). Turning to `O=C(COC(=O)/C(=C/c1cccs1)c1cccs1)NCc1ccccc1Cl`, the inhibition is 68.2% (active).

As for `CCN1CCN(c2c(Cl)cccc2NC(=O)c2ccc(Br)o2)CC1`, the inhibition is 61.6% (active). In the case of `Cc1ccc(Nc2ccc(C(N)=O)cc2[N+](=O)[O-])cc1` it was 59.4% (active); in that of `COc1ccc(/C=C2\CCc3ccccc3C2=O)c(OC)c1OC`, 23.1%; in that of `O=C(COC(=O)c1cc2c(s1)CCCC2)NCc1ccccc1Cl`, 59.3% (active). For the molecule `O=C(Nc1cccc(F)c1)NC1CCCc2ccccc21` (stereo not given), the inhibition was 71.2% (active).

For `CC(C)(C)c1ccc(OC2=CS(=O)(=O)c3ccccc32)cc1`, the inhibition is 55.9% (active). In the case of `Cc1cccc(NC(=S)NCCc2ccc(Cl)cc2)c1C` it was 57.9% (active); in that of `S=C(NCCc1ccccc1)NCc1ccccc1Cl`, 54.4% (active); in that of `CC(C)c1ccc2c(c1)c(SC(C)(C)C)c(CC(C)(C)C(=O)O)n2Cc1ccc(Cl)cc1`, 57.7% (active). Take `Cc1ccc(N=C2NC(=O)/C(=C/C=C/c3ccco3)S2)cc1C`: the inhibition is 36.4%. For `CC(C)(C)C1CCc2c(sc3nc(SCC(N)=O)nc(N)c23)C1` (stereo not given), the inhibition is 47.6%. In the case of `Cc1ccc(C2=Nc3c(ccc4ccccc34)C(c3ccncc3)=NN2)cc1` it was 68.7% (active); in that of `Cc1c(Cl)cccc1NC(=O)Nc1ccc(C(=O)N2CCCC2)cc1`, 56.6% (active); in that of `Fc1ccc2[nH]c3c(N4CCN(Cc5ccc6c(c5)OCO6)CC4)ncnc3c2c1`, 48.4%. In the case of `Cc1ccc(NC(=O)CC2S/C(=N/N=C3\CCCc4ccccc43)NC2=O)cc1` (stereo not given) it was 60% (active); in that of `Cc1cccc(C2c3[nH]c4ccccc4c3CCN2C(=O)c2cc(-c3cccn3C)n[nH]2)n1` (stereo not given), 75.6% (active); in that of `O=C1c2ccccc2C(=O)N1Cc1cc(-c2ccccc2Cl)no1`, 64.2% (active). Regarding `O=C(/C=C/c1ccc(Cl)cc1)N1CCN(c2ccccc2[N+](=O)[O-])CC1`, the inhibition was 53% (active). Regarding `O=C(O)C(c1ccccc1)N1C(=O)/C(=C\c2ccc(-c3cccc(Cl)c3)o2)SC1=S` (stereo not given), the inhibition was 45%. As for `Cc1ccc(Nc2cc(=O)n(C3CCCCC3)c(=O)[nH]2)cc1C`, the inhibition was 2.78%. For `Cc1cccc(C)c1-n1c(C)cc(/C=C2\C(=O)NN(c3ccccc3)C2=O)c1C` the value was 63.7% (active).

In the case of `OC(CNCc1ccc(Cl)c(Cl)c1)c1ccccc1` (stereo not given), the inhibition is 38.9%. In the case of `COC(=O)c1c(NC(=O)C2CC(C)=C(C)CC2C(=O)O)sc2c1CCCCC2` (stereo not given), the inhibition was 68% (active).
